The nature of assay [1]: inhibitors of TNFa-induced NFkB p65 translocation, primary screen, imaging, HUVEC, MLSMR starter and 10KST1 sets (AID 438;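 active = inhibition above 20% together with a positive visual image hit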;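 also: compound added about 3h40 before a 20 min TNFalpha stimulation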;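 as to inhibition: signal is the nuclear over cytoplasmic p65 intensity ratio per well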). The note with it: HUVEC TNFa-induced p65 nuclear translocation; cell count: measured here: nuclei count (cytotoxicity indicator), at 2.08 µM; inhibition: at 2 µM, stronger effect = higher value, 0% TNFa-plus-vehicle, 100% no-TNFa wells.
Assay [2] is described as follows: reduction of polyQ htt aggregates in cells – imaging, exon1htt(103Q)mCFP cells, high-content imaging, primary screen (AID 483;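 active = visual image review flags a hit and inhibition of aggregation exceeds 20%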;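 also: compound exposure lasted 3 days before fixation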;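 as to nuclei count: percent of the per-plate median nuclei count of sample wells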). The following applies: exon1htt(103Q)mCFP cell line, aggregate imaging, at 2 µM; inhibition of aggregation: stronger effect = higher value; nuclei count: measured here: cell count, toxicity.
Assay [3] can be described thus: endothelial E-selectin expression blockers – imaging, HUVEC, immunofluorescence, MLSMR starter and 10KST1 sets, primary screen (AID 487;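 active = visually confirmed hit in the image check and inhibition above 20%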;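 as to inhibition: signal is fraction of cell area covered by stained E-selectin grains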;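 as to nuclei count: 100% = median nuclei count of all wells on the same plate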). The note with it: HUVEC TNFalpha-induced E-selectin immunofluorescence imaging, at 2 µM; inhibition: stronger effect = higher value; nuclei count: measured here: cell number, toxicity.
In assay [4] the target is Voltage-gated potassium channel subunit beta-2 (Rattus norvegicus) (UniProt P62483). Kind of assay: inhibitors of rat Kvbeta2 reductase activity – biochemical, NADPH fluorescence, primary screen (AID 622;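 active = fluorescence slope higher than the sample average by over 3 SD, cut at about -0.22 in these data, passing the limit was not always enough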;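 also: slope of raw intensity against log time taken from 70 to 1610 s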). The note with it: recombinant KvBeta, 4-cyanobenzaldehyde reduction, at 10 µM, stronger effect = higher value.
Chain of Voltage-gated potassium channel subunit beta-2 (Rattus norvegicus) (P62483 whole entry, looked up): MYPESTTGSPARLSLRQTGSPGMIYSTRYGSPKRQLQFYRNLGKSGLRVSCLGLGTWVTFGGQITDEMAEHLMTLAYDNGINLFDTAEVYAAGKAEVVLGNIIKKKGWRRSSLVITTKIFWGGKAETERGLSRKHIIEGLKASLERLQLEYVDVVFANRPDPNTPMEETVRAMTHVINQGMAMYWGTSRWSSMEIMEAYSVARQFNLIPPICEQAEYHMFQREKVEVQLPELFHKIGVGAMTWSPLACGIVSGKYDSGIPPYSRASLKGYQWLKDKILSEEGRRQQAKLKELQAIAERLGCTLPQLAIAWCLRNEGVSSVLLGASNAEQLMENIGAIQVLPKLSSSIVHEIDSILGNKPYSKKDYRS
Assay [5] shares this target. Nature of the assay: enhancers of rat Kvbeta2 NADPH turnover – biochemical, NADPH fluorescence, primary screen (AID 623;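 active = NADPH fluorescence slope more negative than the mean of all samples by about 3 SD, 99.7% confidence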;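 also: fluorescence intensity change per second fitted from 20 to 320 s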). The following applies: Recombinant KvBeta, NADPH fluorescence decrease slope, 10 min; at 10 µM; stronger effect = lower value.
In assay [6] the target is Alpha-2C adrenergic receptor (Homo sapiens) (UniProt P18825). Nature of the assay: compounds altering alpha2C-coupled GIRK flux – cell-based, HEK293 alpha2C/GIRK1/2, thallium flux, primary screen (AID 624;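 active = fluorescence slope after compound addition differing from the mean of all screened samples at 99.7% confidence, in either direction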;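 also: slope of fluorescence ratio to pre-addition baseline per second over 15 to 24 s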). The following applies: thallium flux BTC fluorescence, at 10 µM, actives lie on both sides.
Chain of Alpha-2C adrenergic receptor (Homo sapiens) (P18825 whole entry, looked up): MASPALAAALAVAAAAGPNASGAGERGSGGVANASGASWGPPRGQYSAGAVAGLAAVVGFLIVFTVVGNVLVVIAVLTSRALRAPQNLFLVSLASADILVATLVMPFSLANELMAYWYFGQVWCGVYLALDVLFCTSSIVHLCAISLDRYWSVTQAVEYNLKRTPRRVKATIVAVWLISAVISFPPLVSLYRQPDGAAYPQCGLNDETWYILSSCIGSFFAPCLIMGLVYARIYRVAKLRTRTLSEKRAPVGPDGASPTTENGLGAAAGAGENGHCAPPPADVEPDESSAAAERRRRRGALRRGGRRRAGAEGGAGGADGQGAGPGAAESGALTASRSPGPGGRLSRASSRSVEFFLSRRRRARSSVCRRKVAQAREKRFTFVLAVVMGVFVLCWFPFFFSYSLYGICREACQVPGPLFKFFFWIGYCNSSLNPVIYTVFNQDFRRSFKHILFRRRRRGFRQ
Assay [7] is described as follows: blockers of RIG-like receptor reporter activation – cell-based, Sendai virus stimulus, luciferase, 10K MLSCN set, TLR/RLR signaling modifier project, primary screen (AID 602276).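 Also: firefly luciferase from ISG56 promoter only with Renilla not read in this screen; 0% = Sendai virus plus DMSO and 100% = medium plus DMSO without virus.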 The note with it: HEK293 RL24 IRF3 luciferase reporter, at 10 µM, stronger effect = higher value. (A reporter such as luciferase makes a cellular process visible.)
Assay [8] can be described thus: TLR3 IRF3 reporter activation blockers – cell-based, poly I:C stimulus, luciferase, 10K MLSCN set, primary screen (AID 602277;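 active = inhibition of the reporter signal at or above 50%; inactive = inhibition below 50%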). The note with it: HEK293-TLR3 RL24 IRF3 luciferase reporter, at 10 µM, stronger effect = higher value.

Activity calls are given as the source filed them.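 The calls were made as follows, unless noted: active = inhibition at or above 50% at 10 µM; inactive = inhibition below 50%.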

As a reminder, the inhibition is the relative decrease from the control value, in per cent. Regarding `N#Cc1ccc(CSc2nnc(-c3cccs3)n2-c2ccccc2)cc1`, the cell count in assay [1] stood at 369. Further, the inhibition in assay [1] was -6% (inactive); in assay [3], -50% (inactive); in assay [7], -0.725% (inactive); in assay [8], 2.95% (inactive). Moreover, the inhibition of aggregation in assay [2] is -12.4% (inactive). The nuclei count in assay [2] turned out to be 99.1%; in assay [3], 120%. Further, the fluorescence slope in assay [4] was -0.5 (inactive). Besides, in assay [5], the NADPH fluorescence slope was 9.2e-06 (inactive). For the same molecule, the slope in assay [6] is 0.00461 (inactive).

Regarding `CN(C(=O)c1ccccn1)c1nnc(-c2cccnc2)s1`, the cell count in assay [1] is 622. Besides, the inhibition is -8.7% (inactive) in assay [1], -52.7% (inactive) in assay [3], 0.693% (inactive) in assay [7] and -16.2% (inactive) in assay [8]. Besides, the inhibition of aggregation in assay [2] was 11.2% (inactive). Moreover, the nuclei count in assay [2] stood at 93.2%; in assay [3], 106%. The fluorescence slope in assay [4] is -0.489 (inactive). Moreover, the NADPH fluorescence slope in assay [5] is -5.1e-05 (inactive). The slope in assay [6] was 0.0044 (inactive).

In the case of `CC(=O)NC(CCS(C)(=O)=O)C(=O)Nc1cccc2ccccc12` (centres undefined), in assay [1], the cell count was 667. In addition, the inhibition in assay [1] was 3.9% (inactive); in assay [3], -7.5% (inactive); in assay [7] it was 1.24% (inactive); in assay [8], 31.9% (inactive). Also, in assay [2], the inhibition of aggregation was 18.3% (inactive). Further, the figures for the nuclei count in assay [2] and in assay [3] were 100% and 108%, respectively. Further, in assay [4], the fluorescence slope is -0.564 (inactive). Also, in assay [5], the NADPH fluorescence slope was -3.4e-05 (inactive). The slope in assay [6] was 0.006 (inactive).

As for `CCOc1ccc(NC(=O)CSc2nnc(COc3c(C)cccc3C)o2)cc1`, the cell count in assay [1] is 577. Further, the inhibition in assay [1] is 7.3% (inactive); in assay [3] it was -13.1% (inactive); in assay [7], 6.58% (inactive); in assay [8], 30.3% (inactive). Besides, in assay [2], the inhibition of aggregation was -15% (inactive). Also, the nuclei count in assay [2] came to 116%; in assay [3], 115%. In addition, in assay [4], the fluorescence slope was -0.567 (inactive). The NADPH fluorescence slope in assay [5] was -1.4e-05 (inactive). The slope in assay [6] was 0.00747 (inactive).

Take `COc1ccc(Cn2nnnc2C(c2cccs2)N2CCOCC2)cc1` (centres undefined): in assay [1], the cell count came to 572. Further, the inhibition was -4.8% (inactive) in assay [1], -10.4% (inactive) in assay [3], -1.07% (inactive) in assay [7] and -0.428% (inactive) in assay [8]. Further, in assay [2], the inhibition of aggregation was -10.4% (inactive). In addition, the nuclei count in assay [2] amounted to 98.8%; in assay [3] it was 114%. Also, the fluorescence slope in assay [4] is -0.419 (inactive). Besides, the NADPH fluorescence slope in assay [5] is 1.2e-06 (inactive). The slope in assay [6] is 0.00389 (inactive).

For `CCCC(=O)Nc1cccc(NC(=O)CN2CCN(c3ccccc3OC)CC2)c1`, the cell count in assay [1] was found to be 693. Moreover, the inhibition in assay [1] is -15.2% (inactive); in assay [3], -61.4% (inactive); in assay [7], -1.32% (inactive); in assay [8], 11.7% (inactive). In assay [2], the inhibition of aggregation was 17.6% (inactive). Moreover, the results for the nuclei count in assay [2] and in assay [3] were 98.8% and 104%, respectively. In addition, the fluorescence slope in assay [4] is -0.481 (inactive). Also, the NADPH fluorescence slope in assay [5] was -4.6e-05 (inactive). Further, the slope in assay [6] was 0.00587 (inactive).

Consider `COCCNC(=O)C(c1ccc(C)o1)N(Cc1ccc(F)cc1)C(=O)Cn1nnc2ccccc21` (centres undefined), for which the cell count in assay [1] turned out to be 591. Moreover, the inhibition in assay [1] was -8.1% (inactive); in assay [3], 12.3% (inactive); in assay [7], 9.7% (inactive); in assay [8], 24.6% (inactive). In addition, in assay [2], the inhibition of aggregation is -12.2% (inactive). Further, the nuclei count in assay [2] was determined as 121%; in assay [3] it was 108%. For the same molecule, in assay [4], the fluorescence slope was -0.381 (inactive). In addition, in assay [5], the NADPH fluorescence slope is -7.3e-05 (inactive). Moreover, in assay [6], the slope was 0.00726 (inactive).

In the case of `Cc1cc(NC(=O)CCOc2ccccc2)no1`, the cell count in assay [1] was determined as 403. In addition, the inhibition in assay [1] was -11.8% (inactive); in assay [3], 35.5% (inactive); in assay [7], 6.04% (inactive); in assay [8] it was 23.9% (inactive). The inhibition of aggregation in assay [2] was -20.8% (inactive). The nuclei count in assay [2] stood at 113%; in assay [3], 64.3%. Moreover, the fluorescence slope in assay [4] was -0.455 (inactive). Moreover, the NADPH fluorescence slope in assay [5] was -5e-05 (inactive). Further, the slope in assay [6] is 0.00305 (inactive).

Take `CC(=O)Nc1ccc(S(=O)(=O)NCC2CCC(C(=O)NCCCN3CCCC3=O)CC2)cc1` (centres undefined): the cell count in assay [1] is 318. Besides, the inhibition in assay [1] is -0.8% (inactive); in assay [3] it was -15.4% (inactive); in assay [7], 20.7% (inactive); in assay [8], 19.4% (inactive). The inhibition of aggregation in assay [2] was 5.9% (inactive). In addition, the nuclei count was 112% in assay [2] and 106% in assay [3]. Moreover, the fluorescence slope in assay [4] is -0.484 (inactive). Moreover, the NADPH fluorescence slope in assay [5] is -3.3e-05 (inactive). Besides, the slope in assay [6] is 0.00457 (inactive).

Take `Cc1cc(C(=O)NCCCc2ccccc2)no1`: the cell count in assay [1] worked out at 765. Further, the inhibition in assay [1] is -8.2% (inactive); in assay [3] it was -58% (inactive); in assay [7] it was -11.5% (inactive); in assay [8], -13.4% (inactive). Also, in assay [2], the inhibition of aggregation was 0% (inactive). In addition, the nuclei count was found to be 105% in assay [2] and 120% in assay [3]. In addition, the fluorescence slope in assay [4] was -0.358 (inactive). The NADPH fluorescence slope in assay [5] was -1.1e-05 (inactive). In addition, the slope in assay [6] was 0.00425 (inactive).

On to `CCN(CCCNS(=O)(=O)c1ccc2c(c1)oc(=O)n2C)c1cccc(C)c1`, for which, in assay [1], the cell count came out at 740. Further, the inhibition in assay [1] was -0.6% (inactive); in assay [3], -21.3% (inactive); in assay [7], 18.1% (inactive); in assay [8] it was 32.9% (inactive). Moreover, the inhibition of aggregation in assay [2] was -22.6% (inactive). The nuclei count in assay [2] worked out at 110%; in assay [3], 102%. For the same molecule, the fluorescence slope in assay [4] is -0.574 (inactive). For the same molecule, the NADPH fluorescence slope in assay [5] was 9.4e-07 (inactive). The slope in assay [6] was 0.00612 (inactive).

With `Cc1cccc(N2CCN(C(=O)C3CCCN(S(=O)(=O)c4cnc[nH]4)C3)CC2C)c1` (centres undefined), the cell count in assay [1] came to 387. For the same molecule, the inhibition in assay [1] is 1.7% (inactive); in assay [3], -11.9% (inactive); in assay [7], 6.53% (inactive); in assay [8], 17.4% (inactive). For the same molecule, the inhibition of aggregation in assay [2] is -14% (inactive). The nuclei count in assay [2] came to 107%; in assay [3] it was 122%. The fluorescence slope in assay [4] was -0.438 (inactive). The NADPH fluorescence slope in assay [5] is 1.5e-05 (inactive). In addition, in assay [6], the slope was 0.00647 (inactive).

For `O=C(CSc1nc2ccccc2o1)Nc1ccccc1`, the cell count in assay [1] was 728. Moreover, the inhibition in assay [1] was 11.1% (inactive); in assay [3], -10.4% (inactive); in assay [7], -21.3% (inactive); in assay [8], -87.6% (inactive). Moreover, the inhibition of aggregation in assay [2] was 0.9% (inactive). Also, the nuclei count was determined as 100% in assay [2] and 106% in assay [3]. In assay [4], the fluorescence slope is -0.285 (inactive). In assay [5], the NADPH fluorescence slope is -8e-06 (inactive). Also, in assay [6], the slope was 0.00667 (inactive).

As to `CCCCC(=O)NCCc1ccc(S(N)(=O)=O)cc1`, the cell count in assay [1] is 555. For the same molecule, the inhibition is 10.7% (inactive) in assay [1], -35% (inactive) in assay [3], 3.38% (inactive) in assay [7] and 10.4% (inactive) in assay [8]. For the same molecule, in assay [2], the inhibition of aggregation is 1.1% (inactive). Further, the nuclei count in assay [2] came to 101%; in assay [3], 88.9%. In assay [4], the fluorescence slope was -0.412 (inactive). In addition, in assay [5], the NADPH fluorescence slope was -5.1e-05 (inactive). In addition, the slope in assay [6] is 0.0057 (inactive).

Source of the values: PubChem BioAssay.
